Entries with a potency or affinity are not part of this list. The source made the active and inactive calls.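 How the source made its calls: active means Loss of cell signal with fitted half-effect dose at or below twice the top valid tested dose; inconclusive means Poor fit, or flat fit from -70 to -30 percent; inactive means Half-effect above limit, rising signal, or flat within 30 percent.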
experiment: viability loss in HEK293T cells – cell-based, cherry-picks, cytotoxicity control for HIV Vif inhibitor project, dose response (AID 652208); conditions: CellTiter-Glo luminescence, 24 h; series mostly up to 26 µM; activity change, negative = cytotoxicity: at the top concentration;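 further: 0% = median neutral control wells and -100% = median staurosporine control wells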

SMILES	activity change, negative = cytotoxicity
C=CCN1C(=O)/C(=C/c2ccc(-c3ccc(F)cc3)o2)SC1=S	-18.7% (inactive)
CC(C)c1ccc(NC(=O)N2CCCC2C(=O)Nc2ccc(-n3cnnn3)cc2)cc1 (stereo not drawn)	0.715% (inactive)
Cc1ccc(NC(=O)/C=C/c2ccco2)nc1	-17.1% (inactive)
O=C(NCC1CC1)NC(=O)c1c(F)cccc1Cl	2.39% (inactive)
COc1ccc(-c2nnc(SCC(=O)N3CCCc4ccccc43)o2)cc1OC	-13.4% (inactive)
Cc1cc(-c2nnc(SCC(=O)c3ccc(Cl)cc3)o2)no1	-6.3% (inactive)
CCCCCCn1c(N(CC)CC)nc2c1c(=O)[nH]c(=O)n2C	-0.206% (inactive)
O=C(CSc1ncccn1)NC(=O)Nc1ccc2c(c1)OCCO2	-4.69% (inactive)
COc1cccc(CNc2ccc3c(c2)CCC3)c1	-9.75% (inactive)
CCCCCCOC(=O)C(C#N)c1nc2ccccc2nc1N1CCOCC1 (stereo not drawn)	8.63% (inactive)
Oc1[nH]c(=S)sc1/C=C1\C(c2ccccc2)=Nc2ccccc21	4.54% (inactive)
COc1ccc(-c2nc(CS(=O)(=O)CC(=O)NCCc3ccccc3)c(C)o2)cc1	-6.93% (inactive)
COc1cc(-c2cc(=O)c3c(O)c(OC)c(OC)c(O)c3o2)ccc1O	4.31% (inactive)
CCN(CC)C(=O)c1ccc(C(=O)c2c(C)cc(C)cc2C)cc1	-14.2% (inactive)
O=C(CCCCCn1c(=S)[nH]c2ccc(N3CCOCC3)cc2c1=O)NCc1ccccc1Cl	-15.5% (inactive)
CC(=O)Nc1cc(NC(=O)C2C3C=CC(C3)C2C(=O)O)ccc1Cl (stereo not drawn)	-1.62% (inactive)
CC(C)CN1C(=O)C(=O)N(CC(=O)c2ccc3c(c2)OCO3)C1=O	6.18% (inactive)
COc1cc2[nH]c(=O)n(CCCC(=O)NC3CCCCC3)c(=O)c2cc1OC	-1.25% (inactive)
CCOC(=O)C1=C(C)NC(=O)NC1	4.76% (inactive)

SMILES	activity change, negative = cytotoxicity
COc1ccccc1-c1cccc2nccn12	-5.37% (inactive)
CCN1c2ccccc2NC2C1C(C(C)=O)C(=O)N2c1ccc(Cl)cc1 (stereo not drawn)	-15.2% (inactive)
O=C(O)/C=C/C(=O)Nc1cccc(C(F)(F)F)c1	3.54% (inactive)
CC(C)C(NC(=O)c1ccccc1NC(=O)C(C)(C)C)C(=O)N1CCOCC1 (stereo not drawn)	5% (inactive)
Cc1ncoc1C(=O)N1CCCC(C(=O)c2ccc(Oc3ccccc3)cc2)C1 (stereo not drawn)	-2.5% (inactive)
CCN1CCN(c2cc(=O)n(-c3cc(Cl)ccc3C)c(=O)[nH]2)CC1	4.9% (inactive)
COc1cc(OC)cc(C(=O)NC(C(=O)Nc2ccc3c(c2)OCO3)C(C)C)c1 (stereo not drawn)	3.67% (inactive)
COc1ccc(CC(=O)OCC(=O)Nc2cccc(Br)c2)cc1	4.24% (inactive)
CCOc1ccc(Nc2nc3c(C)cccc3cc2C#N)cc1	-0.828% (inactive)
CC(=O)Nc1ccc(C2(c3ccc(NC(C)=O)cc3)NC(=O)c3ccccc32)cc1	11.7% (inactive)
Cc1nnc(NC(=O)CSc2nnc(NC(=O)C(C)(C)C)s2)s1	7.39% (inactive)
Cc1nc(SCC(=O)N2CCCC2=O)nc(C)c1C	5.18% (inactive)
Cc1nnc(NC(=O)Cn2nc(C)c3ccccc3c2=O)s1	-11.4% (inactive)
COc1ccc([C@H]2CC(=O)C=C(c3cc4ccccc4s3)C2)cc1	-12.1% (inactive)
O=C(NCc1ccccn1)c1ccc(Cn2c(=S)[nH]c3ccc(Br)cc3c2=O)cc1	-1.11% (inactive)
Cc1cc(C)c2nc3sc(C(=O)N4CCOCC4)c(N)c3cc2c1	-9.92% (inactive)
CC1(C)CC(=O)C2=C(C1)Nc1ccccc1N(C(=O)C1CC1)C2c1ccco1 (stereo not drawn)	-1.94% (inactive)
CC(C)OC(=O)c1cn(-c2ccccc2)nc1-c1ccc2c(c1)OCCO2	-1.1% (inactive)
Cc1nc(NC(=O)C(C)Oc2cccc(Cl)c2)sc1C(=O)N(C)C (stereo not drawn)	-12.6% (inactive)

Reference: PubChem BioAssay AID652208 (Broad Institute, 2013)
